# Experimental data taken from PubChem BioAssay (NCATS).
# Inconclusive results are not listed. Active and inactive are the calls of the source. Calls come from the whole dose curve; as a rule, active = well fitted curve in the direction sought with a large enough effect; inconclusive = small, poorly fitted or top-dose-only effect, or another doubt; inactive = no such curve, though single readings can be large; an effect the other way counts as inactive or inconclusive.
# Target: D(1A) dopamine receptor (Homo sapiens) (UniProt P21728)
# Sequence (P21728 whole entry, looked up): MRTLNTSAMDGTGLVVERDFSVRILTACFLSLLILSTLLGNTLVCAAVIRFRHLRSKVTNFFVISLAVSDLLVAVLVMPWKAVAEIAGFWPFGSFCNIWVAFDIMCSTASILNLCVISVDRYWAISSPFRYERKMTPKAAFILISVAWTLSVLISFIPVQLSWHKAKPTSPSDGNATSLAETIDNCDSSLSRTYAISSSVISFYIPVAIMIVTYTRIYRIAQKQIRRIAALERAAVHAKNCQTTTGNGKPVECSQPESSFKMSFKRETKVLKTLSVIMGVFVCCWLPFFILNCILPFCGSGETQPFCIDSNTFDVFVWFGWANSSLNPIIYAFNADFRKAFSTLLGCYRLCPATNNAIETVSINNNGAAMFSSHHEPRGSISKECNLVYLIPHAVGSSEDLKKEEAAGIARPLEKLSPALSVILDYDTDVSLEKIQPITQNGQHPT
# Test: HTS Assay for Allosteric Agonists of the Human D1 Dopamine Receptor: Primary Screen for Agonists (AID 488981)
# Details: Inducible HEK293 T-REx D1 cells, calcium-flux fluorescence, 180 s kinetic; series mostly up to 41.8 µM
# Method in brief: (§1)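 Tetracycline-induced HEK293 T-REx cells force-coupled to calcium signalling were incubated overnight at 30 C and dye-loaded at room temperature. Calcium flux over 180 s after compound addition flagged agonists; a further 180 s read after EC20 dopamine flagged potentiators.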
row,SMILES,outcome
1,CC(=O)N[C@@H](CS)C(=O)O,inactive
2,COC(=O)[C@@H]1[C@H]2C[C@H]3c4[nH]c5ccccc5c4CCN3C[C@@H]2CC[C@@H]1O,inactive
3,CCCNC(=O)NS(=O)(=O)c1ccc(Cl)cc1,inactive
4,CC(=O)c1ccc(S(=O)(=O)NC(=O)NC2CCCCC2)cc1,inactive
5,Clc1ccc(Cn2c(CN3CCCC3)nc3ccccc32)cc1,inactive
6,O=C(O)CCc1nc(-c2ccccc2)c(-c2ccccc2)o1,inactive
7,CC(C)NCC(O)COc1cccc2[nH]ccc12 (configuration not stated),inactive
8,O=C1NCC2(CCN(CCc3ccccc3)CC2)O1,inactive
9,CC(=O)CCCCn1c(=O)c2c(ncn2C)n(C)c1=O,inactive
10,CN(C)CCC(c1ccccc1)c1ccccn1 (configuration not stated),inactive
11,CC(C)OC(=O)C(C)(C)Oc1ccc(C(=O)c2ccc(Cl)cc2)cc1,inactive
12,O=c1c(-c2ccc(O)cc2)coc2cc(O)ccc12,inactive
13,CCN(CC)C(=O)c1ccc(O)c(OC)c1,inactive
14,CCN1CCC[C@H]1CNC(=O)c1cc(S(N)(=O)=O)ccc1OC,inactive
15,NC(N)=Nc1nc(CSCC/C(N)=N/S(N)(=O)=O)cs1,inactive
16,Cc1cccc(C)c1OCC(C)N (configuration not stated),inactive
17,O=C1NC(=O)C(c2ccccc2)(c2ccccc2)N1,inactive
18,C[N+](C)(C)CCCCCC[N+](C)(C)C,inactive
19,CCN(CC)CCOC(=O)c1ccc(N)cc1,inactive
20,NCCS,inactive
21,COc1ccccc1N1CCN(CCCNc2cc(=O)n(C)c(=O)n2C)CC1,inactive
22,CCCCC1C(=O)N(c2ccccc2)N(c2ccccc2)C1=O,inactive

# Target: D(1A) dopamine receptor (Homo sapiens) (UniProt P21728)
# Test: HTS Assay for Allosteric Agonists of the Human D1 Dopamine Receptor: Primary Screen for Potentiators (AID 488982)
# Details: HEK293 T-REx D1 inducible cells, calcium flux, kinetic fluorescence; series mostly up to 8.37 µM
# Method in brief: as §1
row,SMILES,outcome
1,COC(=O)[C@@H]1[C@H]2C[C@H]3c4[nH]c5ccccc5c4CCN3C[C@@H]2CC[C@@H]1O,inactive
2,CCCNC(=O)NS(=O)(=O)c1ccc(Cl)cc1,inactive
3,CC(=O)c1ccc(S(=O)(=O)NC(=O)NC2CCCCC2)cc1,inactive
4,Clc1ccc(Cn2c(CN3CCCC3)nc3ccccc32)cc1,inactive
5,O=C(O)CCc1nc(-c2ccccc2)c(-c2ccccc2)o1,inactive
6,CC(C)NCC(O)COc1cccc2[nH]ccc12 (configuration not stated),inactive
7,O=C1NCC2(CCN(CCc3ccccc3)CC2)O1,inactive
8,CC(=O)CCCCn1c(=O)c2c(ncn2C)n(C)c1=O,inactive
9,CN(C)CCC(c1ccccc1)c1ccccn1 (configuration not stated),inactive
10,CC(C)OC(=O)C(C)(C)Oc1ccc(C(=O)c2ccc(Cl)cc2)cc1,inactive
11,O=c1c(-c2ccc(O)cc2)coc2cc(O)ccc12,inactive
12,CCN(CC)C(=O)c1ccc(O)c(OC)c1,inactive
13,CCN1CCC[C@H]1CNC(=O)c1cc(S(N)(=O)=O)ccc1OC,inactive
14,NC(N)=Nc1nc(CSCC/C(N)=N/S(N)(=O)=O)cs1,inactive
15,Cc1cccc(C)c1OCC(C)N (configuration not stated),inactive
16,O=C1NC(=O)C(c2ccccc2)(c2ccccc2)N1,inactive
17,C[N+](C)(C)CCCCCC[N+](C)(C)C,inactive
18,CCN(CC)CCOC(=O)c1ccc(N)cc1,inactive
19,NCCS,inactive
20,COc1ccccc1N1CCN(CCCNc2cc(=O)n(C)c(=O)n2C)CC1,inactive
